Measured values published in ChEMBL document CHEMBL4513216, “Probing the Open Global Health Chemical Diversity Library for Multistage-Active Starting Points for Next-Generation Antimalarials” (ACS Infect Dis, 2020).
Out of some 68,000 compounds screened, about 2,700 (4%) showed an effect of 50% or more. This is one part of a sample in which strong results are shown more often than they occur.

These compounds were tested on Plasmodium berghei (assay: Screen against P. berghei liver stage (PbLuc), transformed with Luciferase, at 2uM). Conditions: tested at 2 uM.
Assay type: functional, HepG2
Compound `CCO[C@@H]1CCN(C(=O)c2ccc[nH]2)[C@@H]1Cc1cnn(C)c1` has an INHIBITION of 5.28%.
In the case of `FC(F)(F)c1ccc2nc([C@H]3CCN(C4CCC4)C3)[nH]c2c1`, the INHIBITION is reported as 2.22%.
`O=C(NC1CC1)N1CCC2(CC1)C(=O)NCCN2Cc1ccccc1` showed an INHIBITION of -11.54%.
`CN(CCOc1cccc(Cl)c1)Cc1nnc(C(C)(C)C)o1` was tested, and the INHIBITION was -19%.
`CSc1nc2ccsc2c(=O)n1CC(=O)N1CCCCC1C` (stereo unspecified) showed an INHIBITION of -24.07%.
`OC(CNCCn1cccn1)c1ccc(F)c(F)c1` (stereo unspecified) showed an INHIBITION of 21.91%.
In the case of `CCC(CC)n1nc(C)cc1NC(=O)C1CCOC1` (stereo unspecified), the INHIBITION is reported as -3.87%.
With `CC(C)(C)NC(=O)CN1CCCC(c2ccc(C(=O)O)cc2)C1` (stereo unspecified) the INHIBITION was 31.27%.
Compound `CC(C)CC(=O)N1CCCC1c1cc(CO)[nH]n1` (stereo unspecified) has an INHIBITION of 31.92%.
In the case of `Nc1cc2c(nn1)CCN(C(=O)c1cccc3c1OCO3)C2`, the INHIBITION is reported as 4.55%.
In the case of `COc1ccc(CN2CCC3(CC2)CCN(c2cnn(C)c2)C3=O)cc1`, the INHIBITION is reported as 65.32%.
For `COc1ccc(C[C@H]2CN(Cc3ccoc3)CC[C@@H]2OC)cc1`, the INHIBITION was 17.47%.
`CCC[C@@H]1CN(Cc2cc(C#N)n(C)c2C)C[C@H]1NS(C)(=O)=O` showed an INHIBITION of 1.88%.
`c1cnn(-c2ccc(CCNC3CCN(C4CC4)C3)cc2)c1` (stereo unspecified) showed an INHIBITION of 27.73%.
In the case of `O=c1[nH]c(NCCO)nc2c1C1(CCCC1)Cc1ccccc1-2`, the INHIBITION is reported as -29.21%.
Compound `NC(=O)CCSc1ccccc1NCc1ccc(Cl)s1` has an INHIBITION of 22.75%.
In the case of `O=C(O)CSc1nnc(-c2cn[nH]c2)n1-c1ccccc1Cl`, the INHIBITION is reported as 37.77%.
Compound `O=C(CC1CCN(c2cccnn2)CC1)NCCO` has an INHIBITION of 68.96%.
With `CCOC(C)C(=O)N(C)C1CCN(c2ccc(OC)cc2)CC1` (stereo unspecified) the INHIBITION was 73.09%.
In the case of `Cc1cc(CN2C[C@@H]3CN(C(=O)c4cccn4C)CCO[C@@H]3C2)no1`, the INHIBITION is reported as 9.45%.
With `CC(c1ccccn1)N(C)Cc1ccc(-n2ccnc2)cc1` (stereo unspecified) the INHIBITION was 2.67%.
`CN(C)Cc1cn(-c2ccccc2C(=O)NCCC2CCCN2C)cn1` (stereo unspecified) gave an INHIBITION of 16.43%.
`Cc1cc(F)ccc1NS(=O)(=O)c1cc2c(c(C(=O)O)c1)OCCO2` gave an INHIBITION of -1.02%.
`COc1ccc(C2(NCc3c(C)nc4c(C)cccn34)CCCC2)cc1` gave an INHIBITION of -43.11%.
`COc1c(CNCCNC(=O)c2ccc(C)c(F)c2)c(C)nn1C` showed an INHIBITION of -45.21%.
`Cc1ncc(-c2ccnc(NCCO)n2)c(C2CCCCC2)n1` gave an INHIBITION of -38.58%.
With `CC1(CCNC(=O)NCc2ccsc2)OCCO1` the INHIBITION was 57.23%.
`CNc1cc(C2CN(C(=O)c3cscn3)CCO2)nc(C)n1` (stereo unspecified) was tested, and the INHIBITION was 26.69%.
Work on `CCc1ccccc1C(=O)NS(=O)(=O)CCCC#N` yielded an INHIBITION of -32.8%.
`CCCS(=O)(=O)N[C@H]1CN(c2ncccc2C(N)=O)C[C@@H]1C(C)C` gave an INHIBITION of -50.23%.
Work on `COCCN1CCC2(CC1)CC(CC(N)=O)c1ccc(F)cc12` (stereo unspecified) yielded an INHIBITION of 53.06%.
Work on `O=C(NCCn1cccc1)C1CCN(C2CCCCC2)CC1` yielded an INHIBITION of 10.72%.
Work on `CCNC(=O)CCC(=O)NC(C)Cc1ccccc1Br` (stereo unspecified) yielded an INHIBITION of -3.87%.
Compound `CS(=O)(=O)N1CCC[C@H]1c1ncnn1-c1ccc2c(c1)OCO2` has an INHIBITION of -13.17%.
In the case of `Cn1ccnc1CN1CCC2(CC(=O)N(c3ccccn3)C2)C1` (stereo unspecified), the INHIBITION is reported as 44.46%.
For `CSc1ccccc1C(=O)N(C)Cc1nncn1C(C)C`, the INHIBITION was 36.79%.
`COCCN1CCC(CNC(=O)C2(c3ccc(F)cc3)CCC2)CC1` gave an INHIBITION of 66.2%.
For `Cn1cnnc1SC1CCc2ccccc2NC1=O` (stereo unspecified), the INHIBITION was 21.31%.
With `CSCCCN1C(=O)CC[C@H]2CN(Cc3ncc[nH]3)CC[C@H]21` the INHIBITION was 27.5%.
In the case of `CCc1ccc(C(=O)NCCNc2ncccn2)cc1`, the INHIBITION is reported as 56.02%.
`Cn1ccnc1CN1CCCC2(CCN(CC3CCCO3)CC2)C1` (stereo unspecified) gave an INHIBITION of 26.46%.
`COC(=O)CCCn1ccnc1-c1ccccc1` gave an INHIBITION of 1.42%.
With `O=C(CCc1nc(C2CC2)no1)c1ccc(F)c(F)c1` the INHIBITION was -44.84%.
Work on `CN1CCN(C(=O)c2cccn2C)c2ccccc2C1` yielded an INHIBITION of -9.98%.
For `O=C(c1ccc(-n2cnnc2)cc1)N1CCCC(n2ccnc2)C1` (stereo unspecified), the INHIBITION was 56.02%.
`O=C(C1CCOCC1)N1C[C@@H]2CC[C@H]1CN(C1Cc3ccccc3C1)C2` gave an INHIBITION of 27.33%.
Work on `CC(=O)N1CCN(Cc2csc(-c3cnn(C)c3)n2)CC1` yielded an INHIBITION of -6.3%.
With `O=c1ccc2c(n1Cc1cccnc1)CCN(Cc1ccoc1)CC2` the INHIBITION was 0.13%.
Work on `c1cn(-c2ccc(CN3CCOC(Cn4cncn4)C3)cc2)cn1` (stereo unspecified) yielded an INHIBITION of 40.88%.
With `CCC(CC)c1cc(CNC(=O)N2CCC[C@@H]2CO)on1` the INHIBITION was -1.89%.
Compound `CCc1nc(CN2CCCN(C(=O)c3occc3C)CC2)cs1` has an INHIBITION of 21.52%.
In the case of `Cc1cc(C)c2c(N(C)CC3CCOC3)ncnc2n1` (stereo unspecified), the INHIBITION is reported as 27.73%.
With `O=C(NCCCN1CCOCC1)c1cc(-c2ccccc2)[nH]n1` the INHIBITION was -55.91%.
For `O=C(CS(=O)(=O)Cc1ccccc1)NCc1ccccc1F`, the INHIBITION was 50.59%.
`CC(C)Cn1cncc1CNC1CCSC1` (stereo unspecified) gave an INHIBITION of -18.33%.
`CCc1nc(C2CCCN2C(=O)CCc2c(C)noc2Cl)no1` (stereo unspecified) gave an INHIBITION of 51.94%.
For `Cc1nc2cc(O)nn2c(C)c1CCC(=O)N(C)CCC(C)C`, the INHIBITION was 65.38%.
With `Cc1ccc(CN(Cc2[nH]cnc2C)C2CC(C)(C)NC(C)(C)C2)o1` the INHIBITION was -13%.
`Cc1cnn(CC2CN(CC(=O)N(C)Cc3ccsc3)CCO2)c1` (stereo unspecified) showed an INHIBITION of 47.84%.
Compound `CCC(CN1CCCC1)NC(=O)C1(c2cccc(F)c2)CC1` (stereo unspecified) has an INHIBITION of 6.64%.
With `O=C(NC[C@]12COC[C@H]1CN(Cc1ccco1)C2)c1ccccc1` the INHIBITION was -36.34%.
`CCn1cc(S(=O)(=O)Nc2ccc3[nH]c(C4CCC4)nc3c2)cn1` gave an INHIBITION of -16.18%.
With `CCc1nn(-c2cc(Oc3cc(C)ccc3C)nc(C)n2)c(N)c1C#N` the INHIBITION was 16.91%.
For `COCCCN1CC2(CCN(Cc3cc(C(C)C)no3)CC2)CC1=O`, the INHIBITION was -9.78%.
For `CC(c1ncc(-c2ccccc2)o1)N1CCN(C(=O)C(C)(C)C)CC1` (stereo unspecified), the INHIBITION was -18.71%.
Compound `COc1ccc(NC(=O)CN2CCCCC2C2OCCO2)cc1` (stereo unspecified) has an INHIBITION of -13.68%.
